This is an account of results in PubChem BioAssay.

Assay [1] can be described thus: resazurin metabolic signal in HepG2 cells – cell-based, resazurin fluorescence, 24 h, PK04 Diversity Set, profiling panel (AID 1172). Note: test concentration not given here. The note with it: HepG2 viability, higher = more signal. In general terms: The colour change of resazurin is a common sign of viable cells or microbes.
Assay [2] is described as follows: budding yeast growth changes without added modifier – OD600, strain BY4716, 24 h, basal condition, primary screen (AID 1173). Particulars: S. cerevisiae BY4716 growth, OD600, 24 h; higher = more signal, called active from +8 up or from −8 down.
A short description of assay [3]: viability profiling in MM1S myeloma cells – cell-based, resazurin fluorescence, basal, 24 h, PK04 Diversity Set, profiling panel (AID 1174).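 Note: MM1S multiple myeloma cell line; test concentration not given here.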 Particulars: higher = more signal, called active from +8 up or from −8 down.
The target of assay [4] is Dihydroorotate dehydrogenase (quinone), mitochondrial (Plasmodium falciparum (isolate 3D7)) (UniProt Q08210). Description: inhibition of P. falciparum DHODH – biochemical, C-terminal His tag, absorbance 600 nm, primary screen (AID 1175).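 Note: recombinant parasite enzyme with a five histidine tag at its C terminus; test concentration not given here.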 Particulars: PfDHODH enzyme, DCIP absorbance 600 nm; higher = more signal, called active from +8 up or from −8 down.
Chain of Dihydroorotate dehydrogenase (quinone), mitochondrial (Plasmodium falciparum (isolate 3D7)) (Q08210 whole entry, looked up): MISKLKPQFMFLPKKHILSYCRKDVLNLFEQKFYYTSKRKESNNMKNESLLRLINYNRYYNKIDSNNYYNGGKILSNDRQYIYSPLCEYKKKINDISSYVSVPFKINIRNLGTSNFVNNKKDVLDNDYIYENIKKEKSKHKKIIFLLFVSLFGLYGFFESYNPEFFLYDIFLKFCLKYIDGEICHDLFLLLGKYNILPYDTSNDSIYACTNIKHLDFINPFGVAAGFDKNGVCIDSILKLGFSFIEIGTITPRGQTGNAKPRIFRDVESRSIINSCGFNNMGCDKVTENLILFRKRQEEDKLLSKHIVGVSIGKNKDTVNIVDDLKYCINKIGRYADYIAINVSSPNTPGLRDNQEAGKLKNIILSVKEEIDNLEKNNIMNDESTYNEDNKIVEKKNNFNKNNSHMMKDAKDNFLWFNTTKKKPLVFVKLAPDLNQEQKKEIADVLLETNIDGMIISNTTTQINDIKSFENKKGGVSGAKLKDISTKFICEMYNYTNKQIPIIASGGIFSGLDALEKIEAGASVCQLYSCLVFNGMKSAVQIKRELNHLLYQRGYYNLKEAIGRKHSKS
A short description of assay [5]: inhibition of PAO1 biofilm formation – strain PAO1, LB-PBS medium, absorbance 600 nm, primary screen (AID 1176). Note: test concentration not given here. Particulars: P. aeruginosa PAO1 growth/biofilm, A600, 12 h; higher = more signal.
Assay [6] in a line: growth modulation of vineyard yeast isolate – strain RM11-1a, OD600, basal, 24 h, primary screen (AID 1177).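 Note: cultures grown under basal conditions with no added stressor; test concentration not given here.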 The note with it: S. cerevisiae RM11-1a growth, OD600, 24 h; higher = more signal, called active from +8 up or from −8 down.
A short description of assay [7]: growth of efflux-deficient E. coli DRC39 – strain DRC39, OD650, 24 h, E. coli filamentation inducers, primary screen (AID 1178).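 Note: growth measured as culture turbidity by optical density at 650 nm; test concentration not given here.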 The note with it: E. coli DRC39 acrAB, higher = more signal, called active from +8 up or from −8 down.
The nature of assay [8]: growth of efflux-deficient E. coli DRC39 – strain DRC39, OD650, 48 h, E. coli filamentation inducers, primary screen (AID 1179).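 Note: screen aims at cell division blockers that make cells filament.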 The note with it: E. coli DRC39 delta-acrAB growth, higher = more signal, called active from +8 up or from −8 down.
Assay [9] in a line: viability profiling in RPMI8226 myeloma cells – cell-based, resazurin fluorescence, basal, 24 h, PK04 Diversity Set, profiling panel (AID 1180).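 Note: RPMI8826 multiple myeloma cell line at 5000 cells per well; test concentration not given here.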 Particulars: higher = more signal.
Assay [10] concerns the target E3 ubiquitin-protein ligase XIAP (Homo sapiens) (UniProt P98170). Put plainly: small molecules binding XIAP protein – biophysical, small-molecule microarray, fluorescence 635 nm, primary screen (AID 1181).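 Note: score merges 667 nm emission and signal to noise over triplicate slides.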 The note with it: higher = more signal.

Activity calls are given as the source filed them. Unless noted, the rule behind the calls is not given here.

Chain of E3 ubiquitin-protein ligase XIAP (Homo sapiens) (P98170 whole entry, looked up): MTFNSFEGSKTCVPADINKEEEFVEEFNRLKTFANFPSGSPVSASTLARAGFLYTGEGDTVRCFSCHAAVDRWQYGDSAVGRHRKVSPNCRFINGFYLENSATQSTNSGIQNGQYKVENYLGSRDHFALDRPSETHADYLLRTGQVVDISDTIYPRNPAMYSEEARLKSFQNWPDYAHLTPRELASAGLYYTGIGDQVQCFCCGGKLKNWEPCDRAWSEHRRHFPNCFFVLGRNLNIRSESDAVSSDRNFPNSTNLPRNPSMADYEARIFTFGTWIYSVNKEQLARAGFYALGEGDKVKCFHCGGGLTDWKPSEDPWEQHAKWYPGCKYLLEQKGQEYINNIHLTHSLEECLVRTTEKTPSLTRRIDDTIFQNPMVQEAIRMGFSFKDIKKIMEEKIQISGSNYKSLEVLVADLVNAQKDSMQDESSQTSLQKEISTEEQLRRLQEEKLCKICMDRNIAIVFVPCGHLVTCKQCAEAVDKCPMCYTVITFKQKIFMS

With `C[C@@]1([C@@H](NC(=O)c2ccccc2)c2ccc(-c3ccccc3)cc2)C[C@H]1C1CCCCC1`, the z-score in assay [1] was -1.32; in assay [2] it was 1.14 (inactive); in assay [3], -1.93 (inactive); in assay [5] it was 1.57 (inactive); in assay [6], 0.0656 (inactive); in assay [7], -1.59 (inactive). For the same compound, the figures for the z-score in [8] and in assay [9] were -1.17 (inactive) and -0.675, respectively. Further, the results for the composite z-score in assay [4] and in assay [10] were -0.712 (inactive) and -0.117, respectively.
Turning to `COCCOC(=O)N1C(=O)[C@@]2(c3cc(C#Cc4ccc(OC)cc4)ccc31)[C@H](C(N)=O)[C@H]1C(=O)O[C@H](c3ccccc3)[C@H](c3ccccc3)N1[C@@H]2c1ccccc1OCCO`, the z-score in [1] was -0.483; in [2], 1.06 (inactive); in [3], -2.17 (inactive); in [5], 2.94 (inactive); in assay [6], 1.5 (inactive); in assay [7], -0.688 (inactive). Besides, the z-score in assay [8] was -0.469 (inactive); in [9], -2.68. The figures for the composite z-score in assay [4] and in [10] were 0.361 (inactive) and 0.0748, respectively.
Take `CCCCCN1CC=CC23O[C@@H]4/C=C\CCCOC(=O)C4[C@H]2C(=O)N(CCCO)[C@@H]3C1=O` (stereo not given in full): the z-score in assay [1] was 1.15; in [2], -1.26 (inactive); in [3], 1.21 (inactive); in assay [5], 0.661 (inactive); in [6] it was -1.32 (inactive); in assay [7], 0.581 (inactive). Also, the z-score in assay [8] was 0.025 (inactive); in assay [9], 1.72. Besides, the composite z-score in [4] was -1.37 (inactive); in assay [10], 0.239.
On to `CC(C)(C)OC(=O)CC[C@@]1(C(=O)NCCN2CCOCC2)N=C(c2ccc(OCCCO)cc2)O[C@@H]1c1ccccc1N=[N+]=[N-]`, for which the z-score in assay [1] is -0.583; in assay [2] it was -0.643 (inactive); in assay [3] it was -1.76 (inactive); in assay [5] it was 0.41 (inactive); in assay [6] it was 0.0002 (inactive); in [7], -0.0723 (inactive). The z-score in assay [8] is -0.169 (inactive); in assay [9] it was -0.601. Also, the composite z-score in assay [4] is -0.462 (inactive); in assay [10], 0.0877.
`COc1ccc(NN2C(C(O)c3ccc([N+](=O)[O-])cc3)C=CC3C(=O)N(C4CCCCC4)C(=O)C32)cc1` (stereo not given): the z-score in [1] is 0.755; in assay [2], 0.136 (inactive); in assay [3], 0.0225 (inactive); in assay [5] it was 0.67 (inactive); in [6] it was 0.388 (inactive); in assay [7], -0.637 (inactive). The figures for the z-score in assay [8] and in [9] were 0.523 (inactive) and 0.907, respectively. Further, the results for the composite z-score in assay [4] and in assay [10] were -0.238 (inactive) and 0.209, respectively.
On to `COCCOC(=O)N1C(=O)[C@@]2(c3ccccc31)[C@H](c1ccc(O)cc1)N1[C@H](c3ccccc3)[C@H](c3ccccc3)OC(=O)[C@H]1[C@@H]2C(=O)NC[C@H](O)c1ccccc1`, for which the z-score in assay [1] was -0.796; in assay [2], 0.861 (inactive); in assay [3], -0.397 (inactive); in assay [5], 0.173 (inactive); in assay [6], 0.957 (inactive); in assay [7], -1.12 (inactive). Besides, the z-score in assay [8] is -1.29 (inactive); in assay [9], -0.199. For the same compound, the composite z-score was 0.873 (inactive) in [4] and 0.201 in [10].
Take `CN(C)CCCNC(=O)[C@@]1(c2ccc([N+](=O)[O-])cc2)CC(=O)N(C2CCCCC2)[C@@H]1c1ccc(CO)cc1I`: the z-score in assay [1] was -6.5; in assay [2], -11.7 (active); in [3], -9.1 (active); in [5], 0.0714 (inactive); in assay [6], 0.344 (inactive); in assay [7], 0.725 (inactive). The z-score in assay [8] is -1.28 (inactive); in [9] it was -6.61. In addition, the results for the composite z-score in assay [4] and in [10] were -1.19 (inactive) and 0.125, respectively.
In the case of `COCCOC(=O)N1C(=O)[C@@]2(c3cc(C#CCCO)ccc31)[C@H](C(=O)Nc1nc3ccccc3s1)[C@H]1C(=O)O[C@H](c3ccccc3)[C@H](c3ccccc3)N1[C@@H]2c1ccc(OCCO)cc1`, the z-score in [1] is 1.04; in assay [2], 1.96 (inactive); in assay [3] it was -0.922 (inactive); in assay [5] it was 2.84 (inactive); in assay [6], 2.33 (inactive); in assay [7], 0.348 (inactive). Moreover, the z-score was 0.215 (inactive) in [8] and -1.66 in assay [9]. The composite z-score in assay [4] was -0.944 (inactive); in [10] it was 0.154.
On to `COc1ccc([Si](C)(C)[C@H]2[C@H](CCO)O[C@@]3(C(=O)N(C)c4c(Br)cc(C)cc43)[C@@H]2C)cc1`, for which the z-score in assay [1] is -6.47; in assay [2], 0.0436 (inactive); in assay [3], -9.16 (active); in [5], 0.814 (inactive); in assay [6], 3.93 (inactive); in assay [7], -0.185 (inactive). The z-score is -1.4 (inactive) in assay [8] and -6.31 in assay [9]. Also, the composite z-score in assay [4] was 1.13 (inactive); in assay [10] it was 0.184.
Take `NCCCCCNC(=O)[C@@H]1C[C@@H]2C(=O)N[C@@H](Cc3ccccc3)C(=O)N2[C@@H]1c1cccc(OCCO)c1`: the z-score in assay [1] is -0.837; in [2], 1.04 (inactive); in assay [3] it was -0.104 (inactive); in assay [5] it was 0.174 (inactive); in [6] it was 0.606 (inactive); in assay [7], -0.297 (inactive). In addition, the figures for the z-score in assay [8] and in assay [9] were -0.457 (inactive) and -0.603, respectively. For the same compound, the composite z-score in [4] is 0.251 (inactive); in [10] it was 0.416.
For `O=C1C2C=CC(C(O)c3c(F)cccc3Cl)N(Nc3ccccc3)C2C(=O)N1c1ccccc1` (stereo not given), the z-score in [1] was 0.947; in assay [2], -1.48 (inactive); in [3], -0.478 (inactive); in assay [5], -0.131 (inactive); in [6] it was -0.679 (inactive); in assay [7], 0.302 (inactive). The z-score in assay [8] was 1.28 (inactive); in assay [9], 0.284. Moreover, the composite z-score in assay [4] is 0.693 (inactive); in [10], 0.0975.
Turning to `CS(=O)(=O)CCOC(=O)C1=CC(CCCO)=CC(c2ccc(CN3CCCC3)cc2)N(Cc2cc3c(cc2Br)OCO3)C=C1C(=O)OCCS(C)(=O)=O` (stereo not given), the z-score in assay [1] is 0.0305; in assay [2], -3.3 (inactive); in [3], 0.56 (inactive); in assay [5] it was -0.66 (inactive); in assay [6], 0.526 (inactive); in assay [7], 0.549 (inactive). The values for the z-score in [8] and in [9] were 0.325 (inactive) and 1.31, respectively. Also, the composite z-score in assay [4] is -4.55 (inactive); in assay [10], -0.0773.
